High-throughput results from PubChem BioAssay.
Only a selection was taken, and hits are over-represented in it overall.
ST2 IL33 inh: IL1RL1 inhibition; Q01638; AlphaLISA ST2-Fc/biotin-IL-33 interaction, 1 h; 2.3% of 78,000 active; inhibition, % for hits at 17 µM; in the data active means inhibition above about 30%
Target sequence (Q01638 whole entry, looked up): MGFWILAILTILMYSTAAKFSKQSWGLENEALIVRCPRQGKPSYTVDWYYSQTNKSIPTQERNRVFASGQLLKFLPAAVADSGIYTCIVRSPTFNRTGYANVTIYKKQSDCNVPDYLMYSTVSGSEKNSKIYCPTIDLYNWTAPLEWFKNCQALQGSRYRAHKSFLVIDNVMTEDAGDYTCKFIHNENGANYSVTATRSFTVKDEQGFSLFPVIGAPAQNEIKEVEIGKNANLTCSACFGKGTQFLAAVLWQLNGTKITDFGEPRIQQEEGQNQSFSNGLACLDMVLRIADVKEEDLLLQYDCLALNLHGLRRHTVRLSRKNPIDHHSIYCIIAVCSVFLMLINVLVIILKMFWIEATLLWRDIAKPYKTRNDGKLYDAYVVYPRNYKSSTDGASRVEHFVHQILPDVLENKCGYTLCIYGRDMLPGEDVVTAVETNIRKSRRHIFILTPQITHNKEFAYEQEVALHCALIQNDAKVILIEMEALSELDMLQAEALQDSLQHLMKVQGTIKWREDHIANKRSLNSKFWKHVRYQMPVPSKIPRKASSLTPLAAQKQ
Numbers without * were called inactive; i = inactive.

SMILES	ST2 IL33 inh
COc1ccc(OC)c(NS(=O)(=O)c2ccc(NS(=O)(=O)c3ccc(F)cc3)cc2)c1	i
CCOC(=O)C1(CCOc2ccccc2)CCN(S(=O)(=O)c2ccc(C)s2)CC1	i
Oc1oc(-c2ccccc2)nc1C=Nc1ccc(Br)cn1	i
O=C1C2CCCN2C(c2cccc(Br)c2)N1c1nccs1 (stereo unspecified)	i
CCCn1cnc2c1CN(C(=O)COc1ccccc1)[C@H](C(=O)OC)C2	i
COc1cc(OC)cc(-c2cc3nc(C)c(CCC(=O)NC4CCCC4)c(C)n3n2)c1	i
COc1ccc(CNC(=O)c2ccc3c(c2)NC(=O)C2CCCCN32)cc1 (stereo unspecified)	i
OCCNCC1(O)C2CC3CC(C2)CC1C3 (stereo unspecified)	i
Cc1ccccc1NC1=CC(=NS(=O)(=O)c2ccc(F)cc2)c2ccccc2C1=O	77%*
COc1ccccc1-c1coc2cc(OC(=O)C(C)C)ccc2c1=O	i
CNC(=O)c1cc2c(cn1)[nH]c1ccccc12	i
COc1ccc(-c2cc3ccccc3[nH]2)cc1	i
COc1ccc(N=Cc2ccc(OCc3ccccc3)cc2)cc1OC	33%*
N#C/C(=C/c1cn(Cc2ccc(Cl)cc2Cl)c2ccccc12)C(=O)NCC1CCCO1 (stereo unspecified)	32%*
Cc1ccc2c(Cl)c(C(=O)N3CC(C)OC(C)C3)sc2c1 (stereo unspecified)	i
COc1ccc(S(=O)(=O)N=C2C=C(Nc3ccccc3OC)C(=O)c3ccccc32)cc1	94%*
COc1ccccc1N1C(=O)CC(N2CCN(c3ccc(Cl)cc3)CC2)C1=O (stereo unspecified)	i
O=C1N(Cc2cccc(Cl)c2)C[C@@H]2C[C@@H](c3ccc4nsnc4c3)N3CCC[C@@]123	40%*
Cc1c(-c2ccc(F)cc2)[nH]c2ccc(CNC(=O)C(C)n3cccc3)cc12 (stereo unspecified)	i
N#CC1=C(N)OC2=C(C(=O)CCC2)C1c1cccc([N+](=O)[O-])c1 (stereo unspecified)	i
COc1ccc2cccc(O)c2n1	i
O=C1O/C(=C/C=C2/OC(=O)c3ccccc32)c2ccccc21	i
COc1ccc(OCC(=O)Nc2c(C(=O)Nc3ccccc3F)oc3ccccc23)cc1	i
COc1cc(Br)cc(C=O)c1OC	i
Cc1ccc(OCCCC(=O)Nc2ncn[nH]2)cc1	i
SMILES	ST2 IL33 inh
COc1cccc(Nc2cc(C)nc3ccc(Cl)cc23)c1	i
CCSC1=N/C(=C2\C=Cc3ccccc3N2CC)C(=O)S1	73%*
CC(=O)N1CCN(C(=O)c2cccs2)[C@H](C(=O)N[C@@H](CC2CCCCC2)C(N)=O)C1	i
Cc1cc(Cl)ccc1N1C(=O)C(N2C(=O)c3ccc([N+](=O)[O-])cc3C2=O)C1c1cccs1 (stereo unspecified)	39%*
O=C(CN1C(=O)C2C3CCC(C3)C2C1=O)N1CCCC1 (stereo unspecified)	i
CCOc1ccc(C(C)=O)cc1N1C(=O)[C@@H]2C3C=CC(C3=C(C)C)[C@@H]2C1=O	i
Cc1ccc(Nc2cc(C)nc(N3CCN(S(=O)(=O)c4cc(C(C)C)ccc4C)CC3)n2)cc1	30%*
CCOC(=O)C(C)Sc1nc2c(c(=O)n1-c1ccc(Cl)cc1)SCC2 (stereo unspecified)	i
CCOc1ccc(CCNC(=O)Cc2c(C(=O)O)[nH]c3ccc(Cl)cc23)cc1OCC	i
CCC(C)NCc1ccccc1-c1ccc(S(C)(=O)=O)cc1 (stereo unspecified)	i
O=C1/C(=C/c2ccc(Cl)c([N+](=O)[O-])c2)Sc2ccccc21	i
c1ccc(Sc2c(-c3ccccc3)nc3ncccn23)cc1	i
CCOC(=O)c1nn(CCc2ccc(OC)cc2)c2c1CN(C(=O)c1cc(C)nc(C)n1)CC2	30%*
Cc1ccccc1NC(=O)c1cccc(Br)c1	i
CCn1nc(C(=O)N2CCCCCC2)c2c1CCC(NCCc1ccncc1)C2 (stereo unspecified)	i
COc1ccc(-c2csc(/C(C#N)=C\c3ccc(OC)o3)n2)cc1	49%*
Cc1cccc2oc(-c3ccc(N=Cc4cccc([N+](=O)[O-])c4O)cc3)nc12	i
COc1ccc2c(=O)c(-c3ccccc3C)c(C(F)(F)F)oc2c1	75%*
Cc1ccc(C(=O)N2CCc3ccccc32)o1	i
Cc1ccc(N2C(=O)C(C)SC23C(=O)Nc2ccccc23)cc1 (stereo unspecified)	i
CCC(C)C1N=C2c3ccccc3N=C(SCc3cc(=O)n4ccccc4n3)N2C1=O (stereo unspecified)	i
COCCCNC(=O)C1c2cc(OC)c(OC)cc2C(=O)N(C)C1c1ccc(OC)cc1 (stereo unspecified)	i
COCCNC(=O)c1cc2cc3cc(OC)ccc3nc2s1	i
O=C(COC(=O)c1ccc(Cl)cc1)c1ccc(Br)cc1	i
COc1cc(NC(=O)CSc2nnc(-c3ccco3)c(-c3ccco3)n2)cc(OC)c1	31%*
SMILES	ST2 IL33 inh
O=C1C(=Cc2ccc3c(c2)OCO3)C(=O)c2ccccc21	i
Cc1ccc(-n2c(SCC(=O)Nc3cccc(Cl)c3)nc3c(c2=O)SCC3)cc1	31%*
Cc1ccc(Cl)cc1NC(=O)c1cc2c(=O)n3cccc(C)c3nc2s1	i
CCCC(C)(C)NC(=O)c1ccccc1	i
Cc1cc2c(cc1[N+](=O)[O-])C(=O)c1cc3ccccc3nc1-2	36%*
CCCNC(=O)c1ccc(-c2cccc3cnccc23)o1	i
Cc1c(C(C)NCc2nc(C(C)C)cs2)cnn1-c1ccccc1 (stereo unspecified)	i
COc1ccc(OC)c(NC2=NS(=O)(=O)c3ccccc32)c1	i
O=C1Nc2ccccc2C1=Nc1ccc(C(=O)O)cc1	i
COCC1CCN(c2ccc(C(=O)N3CCC(CCn4cccn4)CC3)cn2)C1 (stereo unspecified)	i
O=C(CN1C(=O)/C(=C\c2ccc(Cl)cc2)Sc2ccccc21)NCCN1CCCC1	33%*
COc1ccc(C(N)CC(=O)N2CCc3c(ncnc3N(C)C)C2)cc1OC (stereo unspecified)	i
COc1ccccc1N1CCN(Cc2cc(OC)c(O)c(OC)c2)CC1	i
CCCOc1ccc(NC(=O)c2ccc(OC)cc2)cc1	i
CC1CCc2c(sc(NC(=O)C3CC=CCC3C(=O)O)c2C(N)=O)C1 (stereo unspecified)	i
COc1cc(Cl)c(S(=O)(=O)NCCCN2CCOCC2)cc1Cl	i
COc1ccc(C(=O)O/N=C2\c3ccccc3-c3nc4ccccc4nc32)cc1	i
CCOC(=O)CSc1nc2c(c(=O)n1-c1ccc(C)cc1)SCC2	i
COc1cc(-c2ccc(NC(=O)c3ccco3)c(OC)c2)ccc1NC(=O)c1ccco1	31%*
COc1ccc(Oc2nc3c(c(=O)n(Cc4ccccc4)c(=O)n3C)n2C)cc1	35%*
Cc1nc2c(C(=O)N(C)Cc3ccccc3)c[nH]n2c(=O)c1Cc1ccccc1F	i
Fc1cc(Br)ccc1-n1ncnc1-c1ccc2c(c1)OCO2	i
CCc1ccc(OCCN(C)C(=O)c2ccn[nH]2)cc1	i
O=C(Cn1cnc2c(cnn2-c2ccccc2)c1=O)N1CCCc2ccccc21	i
